“And” between values parts separate entries of the source, which are not always exact repeats. Equal entries are not always repeated. Inconclusive results are not listed. The source made the active and inactive calls. Unless noted, calls follow the shape of the dose curve; as a rule, active = well fitted curve in the direction sought with a large enough effect in the repeat runs; inconclusive = weak or mixed curves; inactive = no such curve, though single readings can be large; an effect the other way counts as inactive or inconclusive.
Assays:
[1] = qHTS assay to identify small molecule antagonists of the sonic hedgehog signaling (Shh) pathway (AID 1259369; calls by dose curve; also: nearly all actives have a fitted effect of over 45% in size; also: potency is read from the fitted curve at half-maximal effect)
Outline: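 Luminescence readout: firefly Luc under Gli1 response element in 3T3Gli1-Luc cells (NIH/3T3 clone). Antagonist mode, stimulation by conditioned medium; compound exposure 24hr at 37 C, 5% CO2.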

[2] = qHTS assay to identify small molecule agonists of the androgen receptor (AR) signaling pathway in the presence of an antagonist - cell viability counter screen (AID 1259379); also: nearly all actives have a fitted effect of over 25% in size; also: potency is read from the fitted curve at half-maximal effect
Outline: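 Viability counter screen: CellTiter-Fluor fluorescence, measured in the same wells as the luciferase read-out. MDA-kb2 cells, 3,000/well, with nilutamide at 3.0uM final and compounds at 15 concentrations, 16 hr at 37C, 0% CO2.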

[3] = qHTS assay to identify small molecule agonists of the estrogen receptor beta (ER-beta) signaling pathway - cell viability counter screen (AID 1259380); also: nearly all actives have a fitted effect of over 30% in size; also: potency is read from the fitted curve at half-maximal effect
Outline: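 Luminescence read-out (CellTiter-Glo, 30 min, room temp) taken in the same wells as the beta-lactamase reporter assay; ER-beta-UAS-bla HEK293T cells exposed to DMSO-dissolved compounds for 16 hr at 37C in 2% charcoal-stripped FBS medium.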

[4] = molecular target: Androgen receptor (Homo sapiens) (UniProt P10275); assay: qHTS assay to identify small molecule agonists of the androgen receptor (AR) signaling pathway in the presence of an antagonist (AID 1259381; calls by dose curve; also: nearly all actives have a fitted effect of over 15% in size)
Outline: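 Luciferase read-out (ONE-Glo, 30min room temperature) in MDA-kb2 MMTV-reporter cells; agonist mode run in presence of AR antagonist nilutamide, 3.0uM final. Compounds tested as 15-point series, 16hr exposure at 37C, 0% CO2.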

[5] = qHTS assay to identify small molecule antagonists of the estrogen receptor beta (ER-beta) signaling pathway - cell viability counter screen (AID 1259382); also: nearly all actives have a fitted effect of over 55% in size; also: potency is read from the fitted curve at half-maximal effect
Outline: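 Luminescent ATP read-out (CellTiter-Glo, 30 min, RT) taken in the same wells as the bla reporter assay. HEK293T ER-beta-UAS-bla cells in 2% charcoal-stripped FBS were exposed to compounds with 1nM E2 for 16 hr at 37C.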

[6] = qHTS assay to identify small molecule agonists or antagonists of the thyroid stimulating hormone receptor (TSHR) signaling pathway - wild type cell line counter screen (AID 1259384; calls by dose curve)
Outline: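 Counter screen in untransfected Hek293: compounds (15-point titration, triplicate) plus phosphodiesterase inhibitor Ro20-1724 added after 18 h plating; 30 min RT. Intracellular cAMP via competitive d2/cryptate immunoassay, 1 h incubation.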

[7] = molecular target: Thyrotropin receptor (Homo sapiens) (UniProt P16473); assay: qHTS assay to identify small molecule antagonists of the thyroid stimulating hormone receptor (TSHR) signaling pathway (AID 1259385; calls by dose curve; also: nearly all actives have a fitted effect of over 20% in size; also: potency is read from the fitted curve at half-maximal effect)
Outline: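 Antagonist mode: compound-treated TSHR-expressing HEK293 cells were stimulated with 1.5 ng/mL TSH (final) in presence of Ro20-1724 for 30 min at RT. HTRF cAMP detection after 1 h; each compound tested at 15 concentrations, triplicate.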

[8] = qHTS assay to identify small molecule agonists of the estrogen receptor alpha (ER-alpha) signaling pathway in the presence of an antagonist - cell viability counter screen (AID 1259386);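 also: cells exposed to compounds for 22 h at 37 °C before the viability read; nearly all actives have a fitted effect of over 30% in size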; also: potency is read from the fitted curve at half-maximal effect
Outline: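 Read-out: CellTiter-Fluor fluorescence after 1hr reagent incubation, measured in the same wells as the luciferase readout. VM7Luc4E2 cells were exposed to 15 compound concentrations with 10.0nM ICI-182,780 for 22hr at 37C.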

[9] = qHTS assay to identify small molecule antagonists of the progesterone receptor (PR) signaling pathway - cell viability counter screen (AID 1346798); also: nearly all actives have a fitted effect of over 50% in size; also: potency is read from the fitted curve at half-maximal effect
Outline: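 Counter screen for cytotoxicity: viability of PR-UAS-bla HEK293T cells was measured with CellTiter-Glo luminescence following 16 hr compound exposure in the presence of R5020.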

[10] = qHTS assay to identify small molecule agonists of the progesterone receptor (PR) signaling pathway - cell viability counter screen (AID 1346799; calls by dose curve; also: nearly all actives have a fitted effect of over 45% in size; also: potency is read from the fitted curve at half-maximal effect)
Outline: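 Cells (PR-UAS-bla HEK293T) are plated at 3,000/well in 2% charcoal-stripped FBS medium, rested 6 hr, dosed and incubated 16 hr at 37C. CellTiter-Glo is then added and luminescence measured after 30 min at room temperature.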

[11] = qHTS assay to identify small molecule antagonists of the TGF-beta/Smad signaling pathway - cell viability counter screen (AID 1346824); also: nearly all actives have a fitted effect of over 50% in size; also: potency is read from the fitted curve at half-maximal effect
Outline: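 Cytotoxicity counter-screen run in the same wells as the beta-lactamase Smad reporter read: CellTiter-Glo luminescence after 30 min at room temperature. HEK 293T SBE-bla cells had 5 hr compound exposure at 37 C with TGF-beta1 (0.25 ng/mL stock).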

[12] = qHTS assay to identify small molecule agonists of the TGF-beta/Smad signaling pathway - cell viability counter screen (AID 1346829); also: nearly all actives have a fitted effect of over 45% in size; also: potency is read from the fitted curve at half-maximal effect
Outline: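 HEK 293T SBE-bla line, 5 hr compound exposure at 37 C, multiplexed CellTiter-Glo viability read by luminescence.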

[13] = molecular target: Thyrotropin-releasing hormone receptor (Homo sapiens) (UniProt P34981); assay: qHTS assay to identify small molecule agonists of the thyrotropin-releasing hormone receptor (TRHR) signaling pathway (AID 1346891; calls by dose curve;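 also: HEK293 cells expressing TRHR with calcium dye readout; series mostly up to about 58 µM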)
Outline: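 Cells: TRHR-Hek293, seeded and incubated 18 h. Dye loading: 2 h at 37 °C. Compound added from DMSO stock by pin tool. Read-out: kinetic calcium fluorescence over 3 min.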

[14] = molecular target: Estrogen receptor beta (Homo sapiens) (UniProt Q92731); assay: qHTS assay to identify small molecule antagonists of the estrogen receptor beta (ER-beta) signaling pathway (AID 1259378; active = well fitted inhibition curve with a large enough effect in the signal ratio in the repeat runs, not every such curve was filed as active; the % refers to the signal ratio; also: potency is read from the fitted curve at half-maximal effect)
Outline: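 Antagonist mode: compounds added to beta-lactamase reporter HEK293T ER-beta-UAS cells stimulated with E2 (1nM final), 16 hr at 37C. LiveBLAzer B/G FRET substrate, 2 hours room temperature, fluorescence read-out.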

[15] = molecular target: Progesterone receptor (Homo sapiens) (UniProt P06401); assay: qHTS assay to identify small molecule antagonists of the progesterone receptor (PR) signaling pathway (AID 1346795; active = well fitted inhibition curve with a large enough effect in the signal ratio in the repeat runs, not every such curve was filed as active; the % refers to the signal ratio; also: potency is read from the fitted curve at half-maximal effect)
Outline: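 Antagonist mode: compounds tested against 1 nM (final) promegestone stimulation in HEK293T cells expressing PR-UAS-bla reporter, 16 hr at 37C, 5% CO2; beta-lactamase activity detected via B/G FRET substrate after 2 hr at room temperature.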

[16] = qHTS assay to identify small molecule agonists of the TGF-beta/Smad signaling pathway (AID 1346859; active = well fitted activation curve with a large enough effect in the signal ratio in the repeat runs, not every such curve was filed as active; the % refers to the signal ratio; also: series mostly up to about 77 µM)
Outline: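 Reporter line: HEK 293T with stably integrated SBE-controlled beta-lactamase. Compound exposure lasts 5 hr at 37 C and 5% CO2; substrate loading follows for 2 hr at room temperature, with emission read at 460 and 530 nm.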

[17] = molecular target: Thyrotropin-releasing hormone receptor (Homo sapiens) (UniProt P34981); assay: qHTS assay to identify small molecule antagonists of the thyrotropin-releasing hormone receptor (TRHR) signaling pathway (AID 1346877; active = well fitted inhibition curve with a large enough effect in the repeat runs, not every such curve was filed as active; also: series mostly up to about 51 µM)
Outline: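 HEK293/TRHR cells, 18 h, 37 °C; Ca2+ dye 2 h; cpd 5 min RT; TRH 1 nM final; fluorescence read 3 min, 1 s intervals; 15 concs, triplicate.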

[18] = molecular target: Estrogen receptor (Homo sapiens) (UniProt P03372); assay: qHTS assay to identify small molecule agonists of the estrogen receptor alpha (ER-alpha) signaling pathway in the presence of an antagonist (AID 1259383; calls by dose curve; also: top concentration of the series differs between compounds; nearly all actives have a fitted effect of over 15% in size)
Outline: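 Luciferase luminescence (ONE-Glo, 30min at room temperature) measured in VM7Luc4E2 cells after 22hr compound exposure at 15 concentrations, with 10.0nM ICI-182,780 final present; cells express endogenous ER-alpha and carry four EREs upstream of luciferase.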

[19] = molecular target: Progesterone receptor (Homo sapiens) (UniProt P06401); assay: qHTS assay to identify small molecule agonists of the progesterone receptor (PR) signaling pathway (AID 1346784; calls by dose curve; also: nearly all actives have a fitted effect of over 30% in size)
Outline: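 Cells (PR-UAS-bla HEK 293T, GripTite) were plated in assay medium containing 2% charcoal-stripped FBS and incubated 6 hr. Test compounds in DMSO were added for 16 hr at 37C. FRET substrate was then loaded for 2 hr at room temperature before fluorescence reading.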

Measured: Potency

Chain of Progesterone receptor (Homo sapiens) (P06401 whole entry, looked up): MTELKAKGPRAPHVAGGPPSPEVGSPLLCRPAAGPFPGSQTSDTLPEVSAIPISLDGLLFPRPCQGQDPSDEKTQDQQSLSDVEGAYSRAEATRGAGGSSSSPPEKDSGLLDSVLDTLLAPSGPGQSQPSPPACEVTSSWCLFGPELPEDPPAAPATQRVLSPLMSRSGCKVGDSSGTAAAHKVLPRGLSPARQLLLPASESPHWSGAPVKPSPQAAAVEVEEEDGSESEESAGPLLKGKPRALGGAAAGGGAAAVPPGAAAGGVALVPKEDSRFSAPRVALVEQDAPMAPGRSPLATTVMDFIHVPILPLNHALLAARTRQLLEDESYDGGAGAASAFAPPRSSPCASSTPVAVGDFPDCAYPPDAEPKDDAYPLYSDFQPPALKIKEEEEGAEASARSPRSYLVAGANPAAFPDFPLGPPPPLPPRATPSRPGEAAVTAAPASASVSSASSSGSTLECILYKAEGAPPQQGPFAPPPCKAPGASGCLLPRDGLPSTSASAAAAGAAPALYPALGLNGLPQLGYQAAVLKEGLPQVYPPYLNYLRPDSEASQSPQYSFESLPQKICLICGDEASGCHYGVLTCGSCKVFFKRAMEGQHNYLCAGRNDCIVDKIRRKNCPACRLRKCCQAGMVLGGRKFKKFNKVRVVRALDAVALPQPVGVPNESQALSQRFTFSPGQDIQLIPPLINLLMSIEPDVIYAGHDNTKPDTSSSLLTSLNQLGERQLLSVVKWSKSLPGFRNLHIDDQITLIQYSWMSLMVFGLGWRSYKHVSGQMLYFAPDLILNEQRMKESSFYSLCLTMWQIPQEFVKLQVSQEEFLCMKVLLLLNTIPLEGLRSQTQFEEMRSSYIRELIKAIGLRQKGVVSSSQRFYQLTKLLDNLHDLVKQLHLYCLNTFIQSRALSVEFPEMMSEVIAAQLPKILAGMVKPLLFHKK
Chain of Thyrotropin receptor (Homo sapiens) (P16473 whole entry, looked up): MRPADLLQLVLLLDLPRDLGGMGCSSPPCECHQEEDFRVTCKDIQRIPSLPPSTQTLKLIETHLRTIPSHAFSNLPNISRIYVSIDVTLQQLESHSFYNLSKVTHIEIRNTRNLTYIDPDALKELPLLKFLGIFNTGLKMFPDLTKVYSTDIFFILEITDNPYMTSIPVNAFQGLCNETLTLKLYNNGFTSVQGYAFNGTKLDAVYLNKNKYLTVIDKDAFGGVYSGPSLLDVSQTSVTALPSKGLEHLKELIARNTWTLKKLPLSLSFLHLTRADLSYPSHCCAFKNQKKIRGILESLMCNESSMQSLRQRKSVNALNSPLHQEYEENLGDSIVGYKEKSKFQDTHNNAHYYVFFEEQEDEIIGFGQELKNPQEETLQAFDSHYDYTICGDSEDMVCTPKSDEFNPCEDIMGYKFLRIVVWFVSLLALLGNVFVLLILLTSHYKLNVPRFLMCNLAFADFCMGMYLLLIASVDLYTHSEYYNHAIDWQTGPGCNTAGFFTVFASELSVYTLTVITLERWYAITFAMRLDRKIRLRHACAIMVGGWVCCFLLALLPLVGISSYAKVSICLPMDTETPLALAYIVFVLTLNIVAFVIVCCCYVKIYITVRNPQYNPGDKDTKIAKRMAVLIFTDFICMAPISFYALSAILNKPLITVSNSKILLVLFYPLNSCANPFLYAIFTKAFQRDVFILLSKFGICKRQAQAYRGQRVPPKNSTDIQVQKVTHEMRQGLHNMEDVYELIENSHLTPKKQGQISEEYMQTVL
Chain of Thyrotropin-releasing hormone receptor (Homo sapiens) (P34981 whole entry, looked up): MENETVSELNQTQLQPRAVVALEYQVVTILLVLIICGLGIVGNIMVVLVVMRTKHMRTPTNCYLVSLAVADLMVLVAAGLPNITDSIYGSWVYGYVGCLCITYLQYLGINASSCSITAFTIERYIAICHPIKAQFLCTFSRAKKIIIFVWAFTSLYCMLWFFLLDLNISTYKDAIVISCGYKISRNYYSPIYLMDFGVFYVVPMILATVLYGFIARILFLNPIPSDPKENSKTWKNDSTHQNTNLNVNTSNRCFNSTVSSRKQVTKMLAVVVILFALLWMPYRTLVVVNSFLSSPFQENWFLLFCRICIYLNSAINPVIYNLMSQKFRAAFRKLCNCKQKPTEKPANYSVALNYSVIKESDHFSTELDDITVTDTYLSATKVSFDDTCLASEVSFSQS
Chain of Androgen receptor (Homo sapiens) (P10275 whole entry, looked up): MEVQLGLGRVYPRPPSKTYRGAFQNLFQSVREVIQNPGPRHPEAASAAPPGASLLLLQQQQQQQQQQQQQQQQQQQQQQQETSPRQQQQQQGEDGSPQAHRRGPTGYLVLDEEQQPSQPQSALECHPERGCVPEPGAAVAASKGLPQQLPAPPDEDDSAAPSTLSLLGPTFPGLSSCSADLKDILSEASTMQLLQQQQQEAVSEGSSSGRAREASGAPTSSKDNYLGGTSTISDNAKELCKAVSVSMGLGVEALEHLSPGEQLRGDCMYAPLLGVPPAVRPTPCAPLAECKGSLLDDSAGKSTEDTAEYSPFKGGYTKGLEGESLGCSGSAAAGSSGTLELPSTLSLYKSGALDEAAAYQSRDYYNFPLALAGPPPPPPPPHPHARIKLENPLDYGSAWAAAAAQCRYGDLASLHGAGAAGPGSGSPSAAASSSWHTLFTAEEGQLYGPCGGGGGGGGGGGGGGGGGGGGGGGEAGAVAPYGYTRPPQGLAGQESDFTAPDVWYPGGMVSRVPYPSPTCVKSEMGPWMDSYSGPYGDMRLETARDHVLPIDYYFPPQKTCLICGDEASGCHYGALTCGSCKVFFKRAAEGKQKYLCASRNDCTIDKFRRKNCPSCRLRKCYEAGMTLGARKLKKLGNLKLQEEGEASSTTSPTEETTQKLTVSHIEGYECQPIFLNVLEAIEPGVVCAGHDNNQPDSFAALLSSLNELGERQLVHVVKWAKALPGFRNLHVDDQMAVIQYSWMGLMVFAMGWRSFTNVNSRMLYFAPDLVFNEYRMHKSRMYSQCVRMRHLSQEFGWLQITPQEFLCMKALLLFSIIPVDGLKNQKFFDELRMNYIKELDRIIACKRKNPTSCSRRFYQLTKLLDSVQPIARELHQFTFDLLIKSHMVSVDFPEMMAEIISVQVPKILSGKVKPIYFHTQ
Chain of Estrogen receptor (Homo sapiens) (P03372 whole entry, looked up): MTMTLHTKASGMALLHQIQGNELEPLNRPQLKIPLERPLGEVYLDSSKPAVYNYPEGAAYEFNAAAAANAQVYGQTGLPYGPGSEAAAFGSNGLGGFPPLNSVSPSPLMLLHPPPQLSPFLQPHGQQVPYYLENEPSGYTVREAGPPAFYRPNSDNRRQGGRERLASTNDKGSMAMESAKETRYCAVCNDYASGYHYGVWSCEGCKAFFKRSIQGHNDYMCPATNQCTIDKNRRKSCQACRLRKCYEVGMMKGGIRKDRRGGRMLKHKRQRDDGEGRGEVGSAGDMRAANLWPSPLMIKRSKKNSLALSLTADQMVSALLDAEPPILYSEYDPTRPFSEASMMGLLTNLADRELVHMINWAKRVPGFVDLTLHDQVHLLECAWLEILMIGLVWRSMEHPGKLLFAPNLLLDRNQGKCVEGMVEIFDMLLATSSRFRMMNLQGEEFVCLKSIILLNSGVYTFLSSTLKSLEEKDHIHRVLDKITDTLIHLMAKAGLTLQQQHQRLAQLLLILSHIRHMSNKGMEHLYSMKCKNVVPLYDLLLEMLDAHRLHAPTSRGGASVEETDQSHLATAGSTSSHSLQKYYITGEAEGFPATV
Chain of Estrogen receptor beta (Homo sapiens) (Q92731 whole entry, looked up): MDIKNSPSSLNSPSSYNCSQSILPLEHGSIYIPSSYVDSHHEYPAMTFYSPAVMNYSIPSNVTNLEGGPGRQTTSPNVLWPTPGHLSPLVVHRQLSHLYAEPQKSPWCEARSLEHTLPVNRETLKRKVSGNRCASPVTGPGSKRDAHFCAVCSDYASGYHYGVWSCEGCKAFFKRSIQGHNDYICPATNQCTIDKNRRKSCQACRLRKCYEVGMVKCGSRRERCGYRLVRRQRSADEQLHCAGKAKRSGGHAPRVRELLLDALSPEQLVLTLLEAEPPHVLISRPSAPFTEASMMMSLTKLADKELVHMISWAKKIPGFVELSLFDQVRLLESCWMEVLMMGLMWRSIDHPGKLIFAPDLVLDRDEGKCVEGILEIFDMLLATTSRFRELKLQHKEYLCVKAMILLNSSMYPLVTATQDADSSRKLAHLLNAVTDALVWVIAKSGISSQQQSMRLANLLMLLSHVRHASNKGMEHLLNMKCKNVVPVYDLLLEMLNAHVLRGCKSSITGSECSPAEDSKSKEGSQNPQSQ

CC/C(=C(\c1ccc(O)cc1)c1ccc(OCCN(C)C)cc1)c1ccccc1
active: [1] 9.71 µM | [2] 61.3 µM | [3] 24.4 µM | [5] 27.4 µM | [7] 77.1 µM | [8] 68.7 µM | [9] 27.4 µM | [10] 27.4 µM | [11] 61.8 µM | [12] 55.1 µM
inactive: [4] | [6] | [13]

On1ccccc1=S
active: [1] 0.762 µM | [14] 0.428 µM | [3] 0.539 µM | [15] 0.539 µM | [9] 0.605 µM | [10] 0.959 µM
inactive: [6] | [7] | [11] | [12] | [16] | [17] | [13]

CCCCC(CC)COP(=O)(O)OCC(CC)CCCC (centres undefined)
active: [3] 68.7 µM and 7.7 µM | [5] 68.7 µM and 68.6 µM
inactive: [1] | [2] | [18] | [8] | [11] | [12] | [16] | [17] | [13]

CCOC(=O)O[C@H](C)OC(=O)c1ccc2c(c1)cc(C(=O)NC1CCN(C(C)C)CC1)n2Cc1cc(-c2ccc(Cl)s2)on1
active: [1] 9.05 µM | [2] 45.4 µM | [3] 20.3 µM | [5] 22.7 µM | [7] 64.1 µM | [9] 22.7 µM | [10] 22.7 µM | [12] 45.8 µM
inactive: [18] | [17] | [13]

CC(C)c1ccc2c(c1)CC[C@H]1[C@](C)(CN)CCC[C@]21C
active: [1] 15.4 µM | [2] 43.3 µM | [3] 54.5 µM | [5] 61.1 µM
inactive: [6] | [8] | [15] | [11] | [16]

CN(C/C=C/C#CC(C)(C)C)Cc1cccc2ccccc12
inactive: [1] | [2] | [6] | [7] | [8] | [12] | [16] | [13]
active: [3] 26.6 µM | [5] 29.8 µM | [9] 26.6 µM

CC(C)(C)NC(=O)[C@@H]1C[C@@H]2CCCC[C@@H]2CN1C[C@@H](O)[C@H](Cc1ccccc1)NC(=O)[C@H](CC(N)=O)NC(=O)c1ccc2ccccc2n1
active: [1] 24.7 µM | [2] 61.9 µM | [3] 55.2 µM | [5] 61.9 µM | [8] 49.2 µM | [15] 49.2 µM | [9] 55.2 µM | [10] 39.1 µM
inactive: [18] | [6] | [7] | [19]

Cc1[nH]nc2c1N=C(c1ccccc1Cl)c1cc([N+](=O)[O-])ccc1N2
inactive: [6]
active: [1] 1.72 µM | [2] 30.6 µM | [3] 27.3 µM | [5] 48.6 µM | [8] 27.3 µM | [12] 4.36 µM

c1ccc(CSCc2ccccc2)cc1
not listed: [4] | [6] | [7] | [14] | [18] | [19]
inactive: all other assays above

CC(C)(C)C(=O)OCOC(=O)C1N2C(=O)CC2S(=O)(=O)C1(C)C (centres undefined)
not listed: [3] | [9] | [11] | [14] | [15] | [19]
inactive: all other assays above

O=[N+]([O-])c1cc(Cl)c(Cl)c(Cl)c1Cl
active: [2] 24.2 µM
not listed: [4] | [11] | [14] | [15] | [16] | [18]
inactive: all other assays above

CCCCCCCCCCCCCCCC(=O)OC[C@H](O)[C@H]1OC(=O)C(O)=C1O
active: [3] 43.3 µM | [10] 27.3 µM
not listed: [5] | [9] | [11] | [14] | [17]
inactive: all other assays above

COc1cc(/C=C/C(=O)O[C@H]2CC[C@]34C[C@]35CC[C@]3(C)[C@@H]([C@H](C)CCC=C(C)C)CC[C@@]3(C)[C@@H]5CC[C@H]4C2(C)C)ccc1O
not listed: [4] | [6] | [7] | [10] | [14] | [18]
inactive: all other assays above

COc1ccc(CN2CCN(C(c3ccc(F)cc3)c3ccc(F)cc3)CC2)c(OC)c1OC
inactive: [6] | [17] | [13]
active: [1] 29.8 µM | [2] 26.6 µM | [3] 11.9 µM | [5] 10.6 µM | [9] 16.8 µM | [10] 13.3 µM | [11] 16.9 µM | [12] 23.9 µM
